Hits are enriched below; roughly 3.2% of the tested compounds scored in any of these assays.
TROY NFkB inh: TROY signaling inhibition; Q293 LMP1-TROYcd NF-kB luciferase reporter, 4 h; inhibition, % at 10 µM; 360,000 compounds, 0.98% hits;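 active = compounds whose plate-normalised and pattern-corrected inhibition of the luciferase reporter signal at the single screening dose is 50% or more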
EBV LMP1 NFkB: Epstein-Barr LMP1 NF-kappaB reporter inhibition; 350,000 compounds, 0.69% hits; LMP1-induced NF-kappaB luciferase reporter cells, luminescence; inhibition, % at 12.5 µM; in the data active = inhibition above about 41%; inconclusive = no clear call, values can overlap the other calls;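 note: 0% = neutral control wells and 100% = reference inhibitor control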
LGR2 antag: Drosophila LGR2 receptor signaling inhibition; HEK293 LGR2, CRE-luciferase, bursicon-stimulated, 4 h; inhibition, % at 9.99 µM; 380,000 compounds, 0.35% hits;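 active = drop in luminescence signal, shown as inhibition above about 50% in the replicate tests, limit read from the data, passing the limit was not always enough; inconclusive = probably only some replicates passing the limit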;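 note: agonist challenge used bursicon conditioned medium at about half maximal strength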
TWEAK Fn14 block: blocks TWEAK-Fn14 interaction in a reporter cell assay | TWEAK-stimulated Fn14 reporter cells, luciferase luminescence, 8 h | inhibition, % at 10 µM | 360,000 compounds, 2% hits | AID 1159606; in the data active = inhibition above about 50%
EWS-Fli inh: blocks EWS/Fli oncoprotein-driven transcription; A673 NR0B1-luciferase reporter, viability-normalised; inhibition, % at 12.6 µM; 350,000 compounds, 0.67% hits; AID 651661;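 active = mean inhibition of at least 50% after viability correction, with every replicate also passing that limit; inconclusive = mean reaches 50% but only one of two replicates passes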;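 note: firefly luciferase signal divided by Alamar Blue viability fluorescence both relative to DMSO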
PAX8 inh HTS: inhibitors of PAX8 transcriptional activity in RMG-I cells; RMG-I TPO-luciferase reporter, SteadyGlo, 24 h; inhibition, % at 12.6 µM; 360,000 compounds, 1.2% hits; AID 652154;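 active = mean replicate inhibition at least 60% with every replicate also reaching 60%; inconclusive = only one of the two criteria is met; inactive = mean below 60% and not all replicates reaching 60%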;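 note: luciferase light reporting Pax8 driven TPO promoter activity; plate controls were median of neutral control wells for no effect and mitoxantrone controls for full effect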
Numbers without * were called inactive.

`C/C(=N\NC(=O)c1cccc(Br)c1)c1ccccn1` gave TROY NFkB inh -40.3, EBV LMP1 NFkB 70.5*, LGR2 antag -9.1, TWEAK Fn14 block -60.9, EWS-Fli inh -14.9 and PAX8 inh HTS 11.7.
Screening COc1ccc(S(=O)(=O)N(C)C[C@@H]2OCCCC[C@H](C)Oc3ccc(NC(=O)NC(C)C)cc3C(=O)N([C@H](C)CO)C[C@@H]2C)cc1 returned LGR2 antag -7.4, EWS-Fli inh 0.1 and PAX8 inh HTS 13.1.
For Nc1ccc(CCNc2ncnc3c2ncn3[C@@H]2O[C@H](CO)[C@@H](O)[C@H]2O)cc1 the results were TROY NFkB inh -2.9, EBV LMP1 NFkB 83.7*, LGR2 antag 4.3, TWEAK Fn14 block 1.1, EWS-Fli inh 2.6 and PAX8 inh HTS 5.3.
`CCCSc1ncc(Cl)c(C(=O)Nc2ccc(S(=O)(=O)Nc3ncccn3)cc2)n1` gave TROY NFkB inh -14.0, EBV LMP1 NFkB 2.3, LGR2 antag 1.8, TWEAK Fn14 block 58.3*, EWS-Fli inh -5.7 and PAX8 inh HTS 20.3.
`COCCNC(=O)C[C@H]1CC[C@H]2[C@H](COc3ccc(NC(=O)Cc4ccccc4)cc3C(=O)N2C)O1` gave LGR2 antag -2.5, EWS-Fli inh 1.7 and PAX8 inh HTS -9.6.
COc1ccc(NC(=O)c2ccc(-c3ccc(-c4noc(C)n4)cc3C)cc2)cc1N1CCN(C)CC1 was read as TROY NFkB inh 0.0, EBV LMP1 NFkB -18.7, LGR2 antag 103.5*, TWEAK Fn14 block -24.0, EWS-Fli inh 9.0 and PAX8 inh HTS 32.5.
`CC(NC(=O)Nc1nnc(C(F)(F)F)s1)(C(F)(F)F)C(F)(F)F` gave TROY NFkB inh 55.1*, EBV LMP1 NFkB 43.5* and TWEAK Fn14 block 29.8.
C[C@@H]1CN([C@@H](C)CO)C(=O)c2cc(NC(=O)Nc3ccccc3)ccc2O[C@@H](C)CCCCO[C@@H]1CN(C)Cc1ccc(C(F)(F)F)cc1 was read as LGR2 antag 6.1, EWS-Fli inh 3.6 and PAX8 inh HTS 74.4*.
C[C@@H]1CCCCO[C@@H](CN(C)Cc2ccc(Cl)c(Cl)c2)[C@H](C)CN([C@H](C)CO)C(=O)c2cc(NC(=O)C3CCCCC3)ccc2O1 was read as LGR2 antag -18.1 and EWS-Fli inh 12.6.
CCC(=O)NC1=C(Cl)C(=O)C(NC(=O)CC)=C(Cl)C1=O was read as TROY NFkB inh 9.4, EBV LMP1 NFkB 11.2, LGR2 antag 9.4, TWEAK Fn14 block 11.2, EWS-Fli inh 25.0 and PAX8 inh HTS 85.7*.
For Cc1ccc(S(=O)(=O)N(C)C[C@H]2Oc3ccc(NC(=O)Nc4ccc5c(c4)OCO5)cc3CC(=O)N([C@@H](C)CO)C[C@@H]2C)cc1 the results were LGR2 antag -9.1, EWS-Fli inh 5.2 and PAX8 inh HTS -3.9.
For O=C(Nc1ccc(-c2cn3ccsc3n2)cc1)c1ccc(F)c(S(=O)(=O)N2CCOCC2)c1 the results were TROY NFkB inh 39.8, EBV LMP1 NFkB -14.2, TWEAK Fn14 block 58.8* and PAX8 inh HTS 22.8.
COc1ccc(-c2nnc(NC(=O)c3ccc(S(=O)(=O)N4CCCc5ccccc54)cc3)o2)cc1 was read as TROY NFkB inh 2.9, EBV LMP1 NFkB 48.6* and TWEAK Fn14 block -7.6.
Screening CCCNC(=O)[C@@H]1[C@@H](CO)[C@@H]2Cn3c(ccc(-c4ccccc4OC)c3=O)[C@@H]2N1S(C)(=O)=O returned LGR2 antag 8.2, EWS-Fli inh -14.8 and PAX8 inh HTS -23.2.
For Fc1ccc2[nH]c3c(NCc4ccccc4)ncnc3c2c1 the results were TROY NFkB inh 52.1*, EBV LMP1 NFkB 32.4, LGR2 antag 14.8, TWEAK Fn14 block 44.4, EWS-Fli inh 19.5 and PAX8 inh HTS 23.7.
`CS(=O)(=O)N(Cc1ccc(Cl)cc1)c1ccc(C(=O)N/N=C/c2cc3ccccc3nc2Cl)cc1` gave TROY NFkB inh 0.3, EBV LMP1 NFkB 58.1*, LGR2 antag 2.6 and TWEAK Fn14 block 18.5.
Screening C/C=C/c1cnc2c(c1)C(=O)N([C@@H](C)CO)C[C@@H](C)[C@@H](CN(C)C(=O)C1CCC1)O2 returned LGR2 antag 4.1 and EWS-Fli inh -23.4.
For Cc1ccc(C)c(NC(=O)c2cccc(Oc3ccc([N+](=O)[O-])cc3Cl)c2)c1 the results were TROY NFkB inh 13.6, EBV LMP1 NFkB 11.6, LGR2 antag -3.4, TWEAK Fn14 block 36.8, EWS-Fli inh -10.9 and PAX8 inh HTS -3.9.
Screening O=C(/C=C/c1ccccc1)N1CCN(CC(O)COc2ccccc2)CC1 (configuration not stated) returned TROY NFkB inh 53.9*, EBV LMP1 NFkB -1.4 and TWEAK Fn14 block 5.1.
